Measurements reported in the supplement of paper PMC10849652.
The full data set covers some 8,800 targets. This sample favours those with a hit. About 0.5% of all pairs of compound and target were hits.

These targets were tested with CC(C)(C)Cn1c(N)nc2ccc(-c3[nH]c(C(C)(C)C)nc3-c3ccc(F)cc3)nc21 [ralimetinib] (assay: log2 fold change, soluble protein after heating vs DMSO (PISA); higher = thermal stabilisation; K562 lysate, 10 uM; active = over 0.2 and 3.5 SD of the protein, either way, in both replicates (recomputed)).
Outline: (§1)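 Dounce homogenisation of K562 pellets in PBS pH 7.4 with 1 mM MgCl2 produced a crude extract, used at 1 mg/mL protein. Exposure to 10 μM compound lasted 30 min, and aliquots were then heated for 3 min across 48°C-58°C, pooled and brought to 0.5% NP-40 at 4°C. The supernatant after 21,000xg for 90 min was quantified by TMTpro 16plex LC-MS/MS with channel sums equalised. Duplicate values are given as log-two fold change in thermal stability relative to solvent controls.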

Sequence of UniProt Q9UL40 (Q9UL40 whole entry, looked up): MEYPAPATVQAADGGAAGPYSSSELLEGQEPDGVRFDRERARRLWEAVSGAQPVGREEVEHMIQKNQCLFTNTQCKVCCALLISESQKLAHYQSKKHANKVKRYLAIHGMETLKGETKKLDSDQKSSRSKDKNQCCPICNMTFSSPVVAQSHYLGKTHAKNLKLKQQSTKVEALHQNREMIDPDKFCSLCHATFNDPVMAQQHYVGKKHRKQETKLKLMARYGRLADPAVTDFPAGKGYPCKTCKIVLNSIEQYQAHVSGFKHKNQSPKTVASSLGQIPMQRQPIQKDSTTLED
Sequence of UniProt Q9UBW7 (Q9UBW7 whole entry, looked up): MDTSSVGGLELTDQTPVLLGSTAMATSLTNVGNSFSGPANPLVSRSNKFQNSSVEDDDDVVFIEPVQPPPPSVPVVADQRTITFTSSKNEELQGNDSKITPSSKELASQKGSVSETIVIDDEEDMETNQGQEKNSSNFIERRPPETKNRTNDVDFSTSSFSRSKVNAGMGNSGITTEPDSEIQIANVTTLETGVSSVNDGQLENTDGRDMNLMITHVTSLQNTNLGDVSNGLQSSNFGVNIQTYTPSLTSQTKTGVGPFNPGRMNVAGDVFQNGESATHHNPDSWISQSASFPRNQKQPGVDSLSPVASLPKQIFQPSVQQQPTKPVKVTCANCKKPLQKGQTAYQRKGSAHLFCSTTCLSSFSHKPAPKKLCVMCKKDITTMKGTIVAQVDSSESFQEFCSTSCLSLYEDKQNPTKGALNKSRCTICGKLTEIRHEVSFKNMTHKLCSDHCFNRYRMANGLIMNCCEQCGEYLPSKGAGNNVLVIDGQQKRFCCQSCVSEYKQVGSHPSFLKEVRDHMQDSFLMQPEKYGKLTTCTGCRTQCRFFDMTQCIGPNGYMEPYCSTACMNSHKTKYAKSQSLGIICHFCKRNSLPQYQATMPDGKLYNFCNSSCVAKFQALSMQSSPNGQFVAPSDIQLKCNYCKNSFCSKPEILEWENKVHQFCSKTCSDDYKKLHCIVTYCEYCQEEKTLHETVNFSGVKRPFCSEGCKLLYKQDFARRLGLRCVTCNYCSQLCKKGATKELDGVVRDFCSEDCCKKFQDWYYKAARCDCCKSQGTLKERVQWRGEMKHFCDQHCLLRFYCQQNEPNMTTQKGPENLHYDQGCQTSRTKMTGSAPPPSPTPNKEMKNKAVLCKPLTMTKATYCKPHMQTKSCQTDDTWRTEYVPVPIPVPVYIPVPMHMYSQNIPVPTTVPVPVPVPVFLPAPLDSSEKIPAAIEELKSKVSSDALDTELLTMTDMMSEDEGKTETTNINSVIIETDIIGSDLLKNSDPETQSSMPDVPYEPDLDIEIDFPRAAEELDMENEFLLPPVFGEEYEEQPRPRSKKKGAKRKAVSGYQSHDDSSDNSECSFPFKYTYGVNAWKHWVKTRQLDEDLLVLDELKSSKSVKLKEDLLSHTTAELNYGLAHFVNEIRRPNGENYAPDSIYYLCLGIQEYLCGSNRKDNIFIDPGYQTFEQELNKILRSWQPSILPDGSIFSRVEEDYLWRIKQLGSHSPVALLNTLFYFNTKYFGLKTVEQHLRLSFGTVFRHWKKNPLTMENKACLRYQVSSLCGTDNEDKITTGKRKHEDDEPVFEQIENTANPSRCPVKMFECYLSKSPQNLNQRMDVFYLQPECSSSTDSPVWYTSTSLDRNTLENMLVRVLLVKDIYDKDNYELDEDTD
Sequence of UniProt Q86UV5 (Q86UV5 whole entry, looked up): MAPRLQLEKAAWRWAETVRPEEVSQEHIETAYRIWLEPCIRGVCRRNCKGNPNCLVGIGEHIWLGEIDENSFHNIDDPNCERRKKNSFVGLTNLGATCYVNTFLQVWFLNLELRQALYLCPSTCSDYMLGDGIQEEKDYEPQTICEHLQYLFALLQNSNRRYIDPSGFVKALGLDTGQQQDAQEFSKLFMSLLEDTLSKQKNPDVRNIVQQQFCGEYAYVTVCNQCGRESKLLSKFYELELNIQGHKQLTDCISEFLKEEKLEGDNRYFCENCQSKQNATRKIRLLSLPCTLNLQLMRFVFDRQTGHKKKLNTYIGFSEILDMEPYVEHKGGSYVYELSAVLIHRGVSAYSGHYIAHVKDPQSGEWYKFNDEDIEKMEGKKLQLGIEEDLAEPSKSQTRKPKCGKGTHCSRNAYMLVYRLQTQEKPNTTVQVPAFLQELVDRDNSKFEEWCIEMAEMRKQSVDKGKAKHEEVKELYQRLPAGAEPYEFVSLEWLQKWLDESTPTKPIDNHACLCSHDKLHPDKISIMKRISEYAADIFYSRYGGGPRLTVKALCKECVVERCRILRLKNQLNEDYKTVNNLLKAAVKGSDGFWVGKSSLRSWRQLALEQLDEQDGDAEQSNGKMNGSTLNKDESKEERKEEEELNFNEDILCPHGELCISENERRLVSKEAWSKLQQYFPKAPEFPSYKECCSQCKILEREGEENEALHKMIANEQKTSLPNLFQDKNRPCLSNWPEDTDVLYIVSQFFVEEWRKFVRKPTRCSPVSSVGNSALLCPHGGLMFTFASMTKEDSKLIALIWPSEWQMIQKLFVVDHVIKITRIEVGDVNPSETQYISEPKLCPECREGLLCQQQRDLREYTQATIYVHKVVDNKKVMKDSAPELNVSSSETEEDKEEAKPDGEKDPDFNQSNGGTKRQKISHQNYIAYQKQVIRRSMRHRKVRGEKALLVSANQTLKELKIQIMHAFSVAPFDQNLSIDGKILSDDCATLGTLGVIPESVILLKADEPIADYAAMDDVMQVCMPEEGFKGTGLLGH
Sequence of UniProt Q9HAD4 (Q9HAD4 whole entry, looked up): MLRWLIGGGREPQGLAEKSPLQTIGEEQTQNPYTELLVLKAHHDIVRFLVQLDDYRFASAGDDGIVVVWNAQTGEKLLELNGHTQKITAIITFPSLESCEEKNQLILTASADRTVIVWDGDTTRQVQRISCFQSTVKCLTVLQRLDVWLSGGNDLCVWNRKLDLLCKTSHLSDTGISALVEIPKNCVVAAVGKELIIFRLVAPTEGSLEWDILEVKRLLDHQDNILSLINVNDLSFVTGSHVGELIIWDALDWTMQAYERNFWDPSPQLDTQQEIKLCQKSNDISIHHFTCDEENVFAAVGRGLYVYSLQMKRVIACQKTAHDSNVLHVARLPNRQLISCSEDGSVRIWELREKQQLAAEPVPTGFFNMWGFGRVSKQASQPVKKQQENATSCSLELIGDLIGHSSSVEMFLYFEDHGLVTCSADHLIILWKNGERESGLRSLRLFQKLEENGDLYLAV
Sequence of UniProt Q14191 (Q14191 whole entry, looked up): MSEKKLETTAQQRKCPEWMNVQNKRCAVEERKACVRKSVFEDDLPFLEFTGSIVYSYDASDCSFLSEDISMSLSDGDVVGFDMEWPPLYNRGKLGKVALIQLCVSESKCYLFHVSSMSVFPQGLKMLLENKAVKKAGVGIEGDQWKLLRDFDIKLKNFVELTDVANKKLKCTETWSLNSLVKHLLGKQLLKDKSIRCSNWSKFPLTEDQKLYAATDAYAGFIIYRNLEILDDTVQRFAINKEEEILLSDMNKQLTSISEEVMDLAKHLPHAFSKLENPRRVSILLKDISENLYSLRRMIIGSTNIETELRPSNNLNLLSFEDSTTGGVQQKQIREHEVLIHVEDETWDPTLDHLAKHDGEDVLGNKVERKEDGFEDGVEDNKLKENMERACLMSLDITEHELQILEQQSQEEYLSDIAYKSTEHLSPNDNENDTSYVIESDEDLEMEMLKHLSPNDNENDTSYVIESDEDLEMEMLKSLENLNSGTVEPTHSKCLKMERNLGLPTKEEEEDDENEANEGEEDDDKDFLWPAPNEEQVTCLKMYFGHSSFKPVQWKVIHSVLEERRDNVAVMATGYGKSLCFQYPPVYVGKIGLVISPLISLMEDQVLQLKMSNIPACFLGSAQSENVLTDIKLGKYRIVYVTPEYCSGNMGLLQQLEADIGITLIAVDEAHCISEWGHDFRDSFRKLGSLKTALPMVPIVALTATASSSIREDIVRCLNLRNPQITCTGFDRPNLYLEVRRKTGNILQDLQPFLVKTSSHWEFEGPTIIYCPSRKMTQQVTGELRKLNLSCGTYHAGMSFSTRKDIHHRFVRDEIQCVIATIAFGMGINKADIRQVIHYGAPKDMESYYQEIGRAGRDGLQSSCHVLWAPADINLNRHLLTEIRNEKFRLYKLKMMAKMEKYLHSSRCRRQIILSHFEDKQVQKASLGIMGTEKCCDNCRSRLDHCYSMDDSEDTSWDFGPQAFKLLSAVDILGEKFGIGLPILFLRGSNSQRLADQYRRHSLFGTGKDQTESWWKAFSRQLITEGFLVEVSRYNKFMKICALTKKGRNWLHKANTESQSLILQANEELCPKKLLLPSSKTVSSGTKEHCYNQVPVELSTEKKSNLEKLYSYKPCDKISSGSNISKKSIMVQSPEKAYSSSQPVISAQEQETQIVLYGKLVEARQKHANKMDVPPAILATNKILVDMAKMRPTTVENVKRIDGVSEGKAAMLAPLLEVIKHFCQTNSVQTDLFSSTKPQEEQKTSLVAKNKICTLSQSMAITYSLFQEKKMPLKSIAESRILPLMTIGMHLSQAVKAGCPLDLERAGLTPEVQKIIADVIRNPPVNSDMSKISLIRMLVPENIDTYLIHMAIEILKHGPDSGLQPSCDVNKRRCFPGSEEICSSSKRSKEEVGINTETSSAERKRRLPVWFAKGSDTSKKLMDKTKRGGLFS
Sequence of UniProt Q96NC0 (Q96NC0 whole entry, looked up): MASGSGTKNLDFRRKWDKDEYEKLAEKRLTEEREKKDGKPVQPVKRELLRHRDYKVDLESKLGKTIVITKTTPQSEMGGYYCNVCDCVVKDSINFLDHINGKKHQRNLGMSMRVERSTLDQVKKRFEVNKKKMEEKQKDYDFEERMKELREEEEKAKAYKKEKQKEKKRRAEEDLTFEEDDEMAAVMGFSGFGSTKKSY
Sequence of UniProt Q86U90 (Q86U90 whole entry, looked up): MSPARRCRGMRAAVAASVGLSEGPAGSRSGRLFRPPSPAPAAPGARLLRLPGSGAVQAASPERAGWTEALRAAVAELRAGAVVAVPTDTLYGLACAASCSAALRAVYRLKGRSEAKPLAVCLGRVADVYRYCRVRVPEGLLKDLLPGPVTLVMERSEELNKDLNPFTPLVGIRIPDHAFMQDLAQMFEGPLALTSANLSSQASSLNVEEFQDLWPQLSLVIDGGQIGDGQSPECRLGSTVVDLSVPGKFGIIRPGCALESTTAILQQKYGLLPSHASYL

log2 fold change, inactive:
UQCC2 (UniProt Q9BRT2) 0.006
ZZEF1 (UniProt O43149) -0.002
YME1L1 (UniProt Q96TA2) -0.006
WIPI2 (UniProt Q9Y4P8) 0.026
VPS37B (UniProt Q9H9H4) -0.055
WDR41 (UniProt Q9HAD4) 0.017
WRN (UniProt Q14191) 0.021
UNC45A (UniProt Q9H3U1) 0.03
USP10 isoform 2 (UniProt Q14694) -0.019
ZNF346 (UniProt Q9UL40) -0.019
USP8 (UniProt P40818) 0
UTP3 (UniProt Q9NQZ2) 0.055
USP48 (UniProt Q86UV5) -0.038
YEATS4 (UniProt O95619) 0.003
VASP (UniProt P50552) -0.003
VPS16 (UniProt Q9H269) -0.012
WRNIP1 (UniProt Q96S55) 0.051
ZMYM1 (UniProt Q5SVZ6) 0.02
WRB (UniProt O00258) -0.095
ZMYM2 (UniProt Q9UBW7) -0.037
ZMAT2 (UniProt Q96NC0) -0.011
XPO5 (UniProt Q9HAV4) 0
YTHDC2 (UniProt Q9H6S0) 0.061
YRDC (UniProt Q86U90) 0.025
ZBTB33 (UniProt Q86T24) -0.058
VPS11 (UniProt Q9H270) 0.033
VAC14 (UniProt Q08AM6) -0.003
VAV1 (UniProt P15498) 0.083
UTP18 (UniProt Q9Y5J1) 0.002
ZHX1 (UniProt Q9UKY1) -0.007

These targets were tested with CC(C)(O)CC(=O)NCCn1ccc2ncnc(Nc3ccc(Oc4cccc(C(F)(F)F)c4)c(Cl)c3)c21 in the same assay as above.
Outline: as §1

log2 fold change, inactive:
UQCC2 (UniProt Q9BRT2) 0.01
ZZEF1 (UniProt O43149) -0.057
YME1L1 (UniProt Q96TA2) -0.043
WIPI2 (UniProt Q9Y4P8) 0.018
VPS37B (UniProt Q9H9H4) 0.009
WDR41 (UniProt Q9HAD4) 0.088
WRN (UniProt Q14191) -0.055
UNC45A (UniProt Q9H3U1) -0.012
USP10 isoform 2 (UniProt Q14694) -0.014
ZNF346 (UniProt Q9UL40) -0.075
USP8 (UniProt P40818) -0.014
UTP3 (UniProt Q9NQZ2) -0.051
USP48 (UniProt Q86UV5) 0.031
YEATS4 (UniProt O95619) 0.009
VASP (UniProt P50552) -0.018
VPS16 (UniProt Q9H269) -0.038
WRNIP1 (UniProt Q96S55) 0.026
ZMYM1 (UniProt Q5SVZ6) 0.016
WRB (UniProt O00258) -0.255
ZMYM2 (UniProt Q9UBW7) -0.106
ZMAT2 (UniProt Q96NC0) 0.013
XPO5 (UniProt Q9HAV4) -0.043
YTHDC2 (UniProt Q9H6S0) 0.021
YRDC (UniProt Q86U90) -0.012
ZBTB33 (UniProt Q86T24) -0.158
VPS11 (UniProt Q9H270) -0.025
VAC14 (UniProt Q08AM6) -0.055
VAV1 (UniProt P15498) -0.042
UTP18 (UniProt Q9Y5J1) -0.017
ZHX1 (UniProt Q9UKY1) 0.034
